Each structure is given as a SMILES string.

The assay in a line: qHTS drug screen for cell cycle checkpoint inhibitors in PARPi-resistant BRCA-mutant ovarian cancer cell lines. (AID 1963452). The settings on record: PEO1/OlaR viability, CellTiter-Glo luminescence, 96 h; measured here: PEO4 Z-AUC; stronger effect = lower value. In outline:
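PEO1, PEO4 and PEO1/OlaR ovarian cancer cells, 600 per well, exposed 96 h at 37C to a dilution series. Viability read by CellTiter-Glo luminescence, normalized to DMSO and empty wells; activity summarized as Z-AUC.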
Background: Quantitative high-throughput screening tests each substance at several concentrations.
Take `CSC[C@H]1CN(Cc2c[nH]c3c(N)ncnc23)C[C@@H]1O`: the Z-AUC came to 1.05.

With `C=CC(=O)Nc1cccc(Oc2nc(Nc3ccc(N4CCN(C)CC4)c(F)c3)nc3[nH]ccc23)c1`, the Z-AUC is -0.658.

For `COCCOC(=O)N1CCN(S(=O)(=O)c2cc(F)c(Oc3ccc(Cl)cc3)c(F)c2)C(C(=O)NO)C1` (stereo not drawn), the Z-AUC is -1.17.

As for `COc1nc(N)nc2c1ncn2C1OC(CO)C(O)C1O` (stereo not drawn), the Z-AUC is -0.286.

With `COc1ccc(COc2ccc(Cc3cnc(N)nc3N)cc2OC)cc1`, the Z-AUC worked out at 0.82.

As to `CCOC(=O)N[C@@H]1CC[C@@H]2[C@@H](C1)C[C@H]1C(=O)O[C@H](C)[C@H]1[C@H]2/C=C/c1ccc(-c2cccc(F)c2)cn1`, the Z-AUC stood at 1.33.

As to `O=C(NO)c1ccc(C2=Nc3ccccc3Oc3ccccc32)cc1`, the Z-AUC is -1.1.

Turning to `O=C1CC(c2c[nH]c3ccc(F)cc23)C(=O)N1` (stereo not drawn), the Z-AUC is 0.655.

The values above are taken from PubChem BioAssay (NCATS).
